# Shown are actives, neighbours in structure and some others; about 4.4% of the full set was active somewhere.
# TRHR PAM = qHTS for Small Molecule Agonists and Allosteric Enhancers of Human TRH Receptor: Primary Screen for Enhancers. TRHR cells, fluo-8 calcium fluorescence, EC20 TRH enhancement. 360,000 compounds, 0.66% hits. enhancement, % at 2 µM; in the data active = enhancement above about 30%
# Target sequence (P34981 whole entry, looked up): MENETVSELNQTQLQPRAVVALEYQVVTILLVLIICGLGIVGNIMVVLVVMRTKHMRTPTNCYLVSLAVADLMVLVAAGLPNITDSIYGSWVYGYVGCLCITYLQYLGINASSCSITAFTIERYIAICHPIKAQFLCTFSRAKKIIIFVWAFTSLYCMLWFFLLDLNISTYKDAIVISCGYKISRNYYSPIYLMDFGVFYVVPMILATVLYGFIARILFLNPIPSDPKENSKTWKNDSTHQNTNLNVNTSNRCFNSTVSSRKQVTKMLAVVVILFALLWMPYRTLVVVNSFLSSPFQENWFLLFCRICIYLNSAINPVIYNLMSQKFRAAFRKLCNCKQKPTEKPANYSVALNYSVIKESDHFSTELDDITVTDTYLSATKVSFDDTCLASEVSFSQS
#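 TRHR-expressing cells loaded with fluo-8 calcium dye were read kinetically (ex 480/em 530) during compound addition, then stimulated with an EC20 of TRH (10 nM final). Enhancement of the Gq-mediated intracellular calcium response was scored.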
# D1 ag = Allosteric Agonists of the Human D1 Dopamine Receptor: qHTS | HEK293 T-REx D1 cells, calcium flux, agonist mode | activation, % at 2 µM | 360,000 compounds, 1% hits | AID 504660, 2011
#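 Agonism was scored from calcium flux recorded over 180 s (1 read/s) after pintool compound addition, following a 10-cycle baseline. Cells were inducible force-coupled HEK293 TREx D1, plated overnight at 30 C and loaded with no-wash calcium dye.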
# USP1 inh = Inhibitors of USP1/UAF1: Primary Screen; 390,000 compounds, 0.23% hits; recombinant USP1/UAF1, Ub-Rhodamine cleavage fluorescence; Ubiquitin carboxyl-terminal hydrolase 1 (Homo sapiens), O94782; Potency, µM (series often up to 57.1 µM), hits mostly inhibitors; active = well fitted inhibition curve with a large enough effect; inconclusive = small, poorly fitted or top-dose-only effect; inactive = no such curve, though single readings can be large or run the other way; note: nearly all actives have a fitted effect of over 60% in size
#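 USP1/UAF1 complex at 1 nM was preincubated with compound for 15 min at room temperature, then Ub-Rho substrate (150nM final) was added. Fluorescence (480/540 nm) was read kinetically, 6 reads every 60 seconds.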
# D1 antag = Antagonist of Human D 1 Dopamine Receptor: qHTS; D(1A) dopamine receptor (Homo sapiens), P21728; HEK293 TREx D1 cells, calcium flux, dopamine EC80; hits give low values; activity change, negative = inhibition, % at 10 µM; 360,000 compounds, 3.2% hits; in the data active = activity change below about -30%
#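 Tetracycline-induced HEK293 Trex D1 cells, force-coupled to calcium, dye-loaded; compounds added and read 180 s, then EC80 dopamine added and calcium flux tracked kinetically another 180 s.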
# TRHR ag = qHTS for Small Molecule Agonists and Allosteric Enhancers of Human TRH Receptor: Primary Screen for Agonists; TRHR cells, calcium flux fluo-8, FDSS agonist mode; 360,000 compounds, 0.18% hits; AID 493084, 2011; activation, % at 2 µM
#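 Fluo-8-loaded TRHR cells; 10 s baseline, compound added, kinetic Ca2+ fluorescence read 1/s, agonist mode.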
# D1 potentiator = Potentiators of Human D1 Dopamine Receptor: qHTS | D(1A) dopamine receptor (Homo sapiens), P21728 | potentiation, % at 10 µM | 360,000 compounds, 0.036% hits | HEK293 TREx D1 cells, calcium flux, dopamine EC20 potentiation; in the data active = potentiation above about 30%
# Hits are given with their value; – = inactive; ? = inconclusive; · = no result shown; ! = repeats disagree. Cut-off read from the data, not from the text of the source, unless noted: active = activation above about 30%; inactive = the rest.
SMILES,TRHR PAM,D1 ag,USP1 inh,D1 antag,TRHR ag,D1 potentiator
Cc1ccc(Cl)cc1N1CCN(CCCNC(=O)C2COc3ccccc3C2)CC1 (configuration not stated),–,41,–,-37,–,–
Cc1cc(C)c(C)c(S(=O)(=O)N2CCN(S(=O)(=O)c3ccc4c(c3)OCCO4)CC2)c1C,–,–,·,-48,–,–
Cc1ccc(-n2c3c(c(=O)[nH]c2=O)C(NC(=O)c2ccccc2F)(C(F)(F)F)C(=O)N3)cc1C (configuration not stated),–,–,–,–,–,–
CCCCCCn1c(=O)[nH]c2nc3cc(N)ccc3nc2c1=O,30.6,451.4,?,–,129.6,–
CCc1ccccc1Nc1ncnc2ccccc12,–,–,–,-60,–,–
Clc1ccc(-c2csc(=Nc3ccccc3)n2Cc2ccc3c(c2)OCO3)cc1,–,–,–,–,–,–
O=C(O)c1ccc(NC(=S)NC(=O)c2cncc(Br)c2)cc1,34,–,–,–,–,–
C=CCNC(=O)COC(=O)c1ccc(Sc2nncn2C)c([N+](=O)[O-])c1,–,–,–,-32,–,–
Cc1cc(N2CCN(C)CC2)nc2ccc(NC(=O)c3cccnc3Cl)cc12,–,–,–,–,–,30
Cc1cc2c(cc1C)NC(CC(=O)Nc1cccc(Cl)c1)C(=O)N2 (configuration not stated),43,–,–,–,–,–
CC(=O)Nc1sc(N/N=C\c2ccccc2F)nc1-c1cccs1,36,–,–,–,–,–
CCOc1ccc(-n2nc3c(=S)[nH]nc(C)c3c2C)cc1,–,–,–,–,–,–
CCC(C(=O)NCCc1cc(OC)ccc1OC)n1nc(C)c2sc3ccccc3c2c1=O (configuration not stated),–,–,?,–,–,–
O=c1oc2ccccc2cc1-c1nc(-c2cccs2)no1,–,–,–,–,–,–
CC(CCN1CCOCC1)c1ccccc1 (configuration not stated),–,–,–,–,–,–
CCOC(=O)c1sc2ncn(CC(=O)Nc3ccc(C)cc3Br)c(=O)c2c1C,–,–,–,–,–,–
CC(C)COc1ccc(C(=O)Nc2sc3c(c2C(=O)O)CC(C)(C)OC3)cc1,–,–,–,-31.3,–,–
O=C(Nc1ccc(OCC(F)(F)C(F)F)cc1)c1ccncc1,–,–,–,-32,–,–
Cc1ccc(N2C(=O)CS(=O)(=O)C23C(=O)N(Cc2ccccc2C)c2ccccc23)cc1Cl (configuration not stated),–,–,–,–,–,–
COc1ccc(OC)c(NC(=O)c2sc3nc(Cc4ccccc4)cc(C(F)(F)F)c3c2N)c1,–,–,?,–,–,–
CCOC(=O)c1nn(-c2ccc(C)cc2)c(=O)cc1OCC(=O)Nc1cccc(OC)c1,–,–,–,-58,–,–
O=C(Nc1ccc(NC(=O)c2cccs2)cc1)c1ccco1,–,–,–,–,–,–
CCc1noc(-c2ccc(N(C)Cc3ccc(OC)cc3)c([N+](=O)[O-])c2)n1,–,–,–,–,–,–
CCCCc1nc2cc(C(=O)N3CCCCC3COC)ccc2o1 (configuration not stated),–,–,–,-31,–,–
CCOC(=O)c1cccc(NC(=O)CCNS(=O)(=O)c2cccc3nonc23)c1,–,–,–,–,–,–
CC(C)CNC(=O)COC(=O)c1cc(S(=O)(=O)N2CCCCC2)ccc1N1CCOCC1,32.4,–,–,–,–,–
CC(C)(C)c1ccc(OCCSc2nc(-c3cccs3)nc3cc(=O)[nH]n23)cc1,–,–,–,–,–,–
O=C(Nc1cccc([N+](=O)[O-])c1)Nc1ccc2c(c1)CCC2,–,–,–,-64,–,–
Cc1cccc(C)c1NC(=O)Cn1c(SCC(=O)NCc2ccccc2)nc2ccccc21,–,–,–,–,–,–
Cc1ccc(OCCCCN2CCCCC2)cc1,–,–,–,–,–,–

# Screening results deposited in PubChem BioAssay by National Center for Advancing Translational Sciences (NCATS).
